The values that follow come from PubChem BioAssay AID463173 (ICCB-Longwood Screening Facility, Harvard Medical School, 2010).

Among all 52,000 compounds or so, about 1,700 (3.3%) were called active. What follows is part of a selection rich in actives, with near analogues and random picks from the rest. Values without a mark were called inactive. Rule as the data show it: active = survival mostly below about 52% (no sharp cut-off); inactive = mostly above about 56%.

The subject of the assay is Wild type. Description: growth inhibition of S. aureus wild type versus tarO mutant, primary screen, teichoic acid synthesis inhibitors, RN4220, OD600 (AID 463173). The settings on record: S. aureus RN4220 wild type/DeltatarO growth, OD600, 18 h, active compounds read low, screened at 18.75 µg/mL (by protocol).
Consider `CCN(C(=O)c1cc2c(=O)oc3ccccc3c2s1)c1cccc(C(F)(F)F)c1`, for which the survival was 131%.

As for `CSc1ncc(C(=O)N2CCN(c3cccc(C(F)(F)F)c3)CC2)c(C)n1`, the survival was 73%.

For the compound `O=C(/C=C\c1ccco1)Oc1cccc2cccnc12`, the survival was 1% (active).

As for `CCCSc1nnc2n(-c3cccc(C)c3)c(=O)c3c4c(sc3n12)CCCC4`, the survival is 2% (active).

Turning to `Cc1nc2ccccn2c(=O)c1NC(=O)c1ccccc1Cl`, the survival was 129%.

Turning to `Cc1cc(OCC(=O)NC(Cc2c[nH]c3ccccc23)C(=O)O)ccc1Cl` (configuration not stated), the survival is 69%.

Regarding `COc1ccccc1OCCSc1ncnc2nc[nH]c12`, the survival was 105%.

Consider `Cc1nc2c(C(=O)NCc3ccccc3Cl)c[nH]n2c(=O)c1Cc1cccc(Cl)c1`, for which the survival was -15% (active).

Consider `Cc1ccc2nc(/C(C#N)=C/c3cccc(Br)c3)[nH]c2c1`, for which the survival was -11% (active).

For the compound `COc1ccccc1-c1nc(SCC(=O)c2ccc(Cl)cc2)n[nH]1`, the survival is 131%.

With `CCc1ccc(-c2nc3cc(NC(=O)c4cc5ccccc5cc4OC)ccc3o2)cc1`, the survival is 14% (active).

In the case of `CCc1c(C)nc(SCc2nc(-c3ccccc3)no2)[nH]c1=O`, the survival was 118%.

On to `COc1ccc(NC(=O)c2oc3ccccc3c2NC(=O)c2cc(C)cc(C)c2)c(OC)c1`, for which the survival is 79%.

With `Cc1ccc(-c2nnc(SCc3ccccc3C#N)o2)cc1`, the survival is 66%.

Turning to `O=C(CCC(=O)N1CC2CCCN2c2ccccc21)NCc1ccccc1Cl` (configuration not stated), the survival was 69%.

`O=C(O)c1ccccc1NC(=O)N1c2ccccc2Sc2ccccc21`: the survival was 28%.

As for `Cc1cc(Cl)ccc1NC(=O)CCCn1nc(C)c2c(C)n(-c3ccccc3)nc2c1=O`, the survival is 118%.

For the compound `CCCCOc1cccc(C(=O)Nc2sc3c(c2C(=O)OCC)CCCC3)c1`, the survival is 72%.

For the compound `CCN(CC)C(=O)Cn1c(=O)cc(C)c2c(C)nn(-c3cccc(Cl)c3C)c21`, the survival is 85%.

Consider `CCC1=Nc2cc(C(=O)N3CCC(C)CC3)ccc2Sc2ccc(C)cc21`, for which the survival is -1% (active).

`Cc1ccc(Cn2c(CO)cnc2SCC(=O)NCc2ccccc2Cl)cc1`: the survival was 80%.

On to `Cc1ccc2c(c1)-c1c(cnc3cc(-c4ccc(Cl)cc4)nn13)CO2`, for which the survival is 61%.

As for `Cc1ccc(-c2nc(CCNC(=O)C(=O)Nc3ccc(C)c(Cl)c3)cs2)cc1`, the survival was 47%.

In the case of `CCN1C(=O)C(O)(C(C)C(=O)c2ccccc2)c2ccccc21` (configuration not stated), the survival was 111%.

As for `CCc1cccc(NC(=O)CN(C)S(=O)(=O)c2ccc3c(c2)CCCN3C(C)=O)c1`, the survival was 83%.

Regarding `CCCN(C(=O)c1cc2c(s1)-c1ccccc1SC2)c1ccccc1F`, the survival is 1% (active).

In the case of `Cc1ccc2sc(N(Cc3cccnc3)C(=O)CCOc3ccccc3)nc2c1C`, the survival is 63%.

For `CC(C(=O)N1CCCCC1)N1CCC(N2CCCCC2)CC1` (configuration not stated), the survival is 93%.

As for `Cc1ccc(Nc2c(-c3ccsc3)nc3cccc(C)n23)cc1`, the survival is 19%.

Turning to `Cc1cc(OCCn2c(CCNC(=O)C3CCCCC3)nc3ccccc32)ccc1Cl`, the survival was 67%.

For `CCCN(c1ccc(C(C)C)cc1)S(=O)(=O)c1ccc2c(c1)oc(=O)n2CC(=O)OCC`, the survival is 73%.

On to `Cc1ccccc1OCC(=O)NCCN1CCCC1`, for which the survival was 113%.

As to `CCOC(=O)C1CCN(C(=O)CSc2c3c(nc4ccc(Cl)cc24)CCCC3)CC1`, the survival is 56%.

Take `Cc1c(Cl)cccc1NC(=O)CSc1nc(=O)n(Cc2ccco2)c2c1CCC2`: the survival is 120%.

As for `Cc1ccc2nc(N3CCC(C(=O)N4CCN(c5cccc(C)c5C)CC4)CC3)[nH]c2c1`, the survival is 76%.

As for `CCc1ccc(CNc2nc3nc(C)c(Cc4ccccc4)c(=O)n3[nH]2)cc1`, the survival was 93%.

As to `COCCCNS(=O)(=O)c1cc(-c2onc(C)c2C)ccc1OC`, the survival was 111%.

Take `O=C1OC(c2ccccc2)=N/C1=C1\OC(=O)c2ccccc21`: the survival is 104%.

`COc1ccc(NC(=O)CN2CCCN(Cc3ccc(Cl)cc3)S2(=O)=O)cc1Cl`: the survival was 67%.

`Cc1ccc(-c2nn(CCC(N)=O)c(=O)c3ccccc23)cc1`: the survival is 65%.

For `COC(=O)c1sccc1S(=O)(=O)N(CC(=O)Nc1cc(F)ccc1F)c1ccc(C)c(C)c1`, the survival was 133%.

In the case of `CCCSc1nc2c([nH]c3ccccc32)c(=O)n1C`, the survival is 87%.

For `O=C(COCc1cc(-c2cccs2)on1)Nc1cccc(Cl)c1Cl`, the survival is 59%.

On to `O=S(=O)(c1ccccc1)n1nc(-c2ccccc2)nc1NCc1ccc(Cl)cc1`, for which the survival is 73%.

With `CC(C)CNS(=O)(=O)c1ccccc1`, the survival is 120%.

Turning to `CCN(C(=O)c1cc2c(=O)n(CC)c3ccccc3c2s1)c1cccc(C(F)(F)F)c1`, the survival is 89%.

As for `O=C(Cn1ncn2nc(-c3cccs3)cc2c1=O)NCc1ccccc1Cl`, the survival was 94%.

For the compound `COCCN(Cc1cc2ccc(C)c(C)c2nc1Cl)C(=O)N1CCOCC1`, the survival was 104%.

Take `CCOC(=O)c1cc2oc(C)cc2n1CCCN1C(=O)c2ccccc2C1=O`: the survival was -1% (active).

For `NC(=O)C1CCCN1S(=O)(=O)c1ccc(F)cc1` (configuration not stated), the survival is 110%.

Turning to `Cc1ccc(-c2cc3ncc4c(n3n2)-c2cc(Cl)ccc2OC4)cc1`, the survival was 97%.

Consider `COc1cc2c(-c3ccccc3Cl)nc3c(c(C)nn3-c3ccccc3)c2cc1OC`, for which the survival was 73%.

As to `CCc1c(C)nc2nc(-c3ccccc3)nn2c1NCc1ccc(C)cc1`, the survival is -1% (active).

Take `O=C(CSc1nnc(-c2cccc(F)c2)o1)N1c2ccccc2Sc2ccccc21`: the survival is 103%.

Consider `COc1cc2oc(=O)c(CC(=O)N3CCCCC3)c(C)c2cc1Cl`, for which the survival was 84%.

On to `CCCc1nn2c(=O)cc(COC(=O)c3cccc(NC(=O)c4ccc(OCC)cc4)c3)nc2s1`, for which the survival was -2% (active).

On to `CCOC(=O)c1[nH]c2c(c1Cc1ccccc1OC)C(=O)CC(c1ccccc1)C2` (configuration not stated), for which the survival was 126%.

For `CC(=O)c1cccc(Nc2nc(-c3cccc(C)c3)nc3ccccc23)c1`, the survival is 31%.

Turning to `CCOC(=O)c1cnc2c(ccc3ccccc32)c1Nc1cccc(OC)c1`, the survival is 68%.

Consider `O=[N+]([O-])c1ccc(O)c(-c2ccnc3cc(-c4ccccc4)nn23)c1`, for which the survival is 29%.

As to `CCOC(=O)c1cnc2cc(C(F)(F)F)ccc2c1N1CCN(c2cccc(Cl)c2)CC1`, the survival was 55%.

Consider `COc1ccccc1NC(=O)c1cnn(-c2ccccc2)c1-n1cccc1`, for which the survival is 99%.

On to `COc1cccc(-c2nnc3sc(CN4CCCCC4)cn23)c1`, for which the survival was 68%.

As for `COc1cccc(NC(=O)C2=C(C)C(=O)OC23CCN(C(C)=O)CC3)c1`, the survival is 79%.

Regarding `CCc1ccc(C(=O)c2cn(CC(=O)Nc3ccc(OC)cc3)c3cc4c(cc3c2=O)OCCO4)cc1`, the survival was 89%.

With `COc1ccc(-c2c3c(=O)n(C)c(=O)n(C)c3c3c(C)nc4ccccc4n23)cc1`, the survival was 74%.

Take `Cc1ccc(C(C)C)c(OCC(=O)Nc2ccc3c(c2)nc(CCNC(=O)c2ccco2)n3C)c1`: the survival is 88%.

Take `C=CCN(CC=C)C(=O)C1CCN(Cc2cc(Br)c(O)c(OC)c2)CC1`: the survival was 98%.

Turning to `CSc1cccc(Nc2cc(C(=O)NCCCN(Cc3ccccc3)C(C)C)c3ccccc3n2)c1`, the survival was 75%.

As to `COc1cc(OC)cc(C(=O)Nc2cc(-c3nc4ccccc4s3)ccc2OC)c1`, the survival was 67%.

As for `CCOc1ccccc1NS(=O)(=O)c1cnc(N)nc1`, the survival was -3% (active).

As for `Cc1cccc(Cc2c(C)nc3nc(SCc4ccccc4C)nn3c2C)c1`, the survival is 87%.

`CCOC(=O)CSc1nc2c(sc3ccccc32)c(=O)n1CCc1ccccc1`: the survival was 75%.

`CC(C)(C)C(=O)NCCc1nc2ccccc2n1CCCCOc1ccc(Cl)cc1`: the survival was 28%.

Regarding `CCN(C(=O)CSc1nc2ccccc2n1CC(=O)Nc1ccc(F)cc1F)c1ccccc1`, the survival is 73%.

Take `CCOC(=O)c1sc2sc(C(=O)OCC)c(CN(CC)CC)c2c1CN(CC)CC`: the survival was 94%.

Consider `Cc1c(Cl)cccc1NC(=O)CC(c1ccc(F)cc1)N1Cc2ccccc2C1=O` (configuration not stated), for which the survival is 10% (active).

`COCCNc1c(-c2ccc(N)cc2)nc2ccc(C)cn12`: the survival was 101%.

As for `COc1ccc(N2CCN(CC(O)COc3ccc(C(C)(C)C)cc3)CC2)cc1` (configuration not stated), the survival was 87%.

In the case of `NC(=Nc1ccccc1)SC1CC(=O)N(c2ccccc2)C1=O` (configuration not stated), the survival is 113%.

Turning to `CCCCN(CC)Cc1ccc(CNS(=O)(=O)c2cc3c(cc2Cl)NC(=O)CO3)o1`, the survival was -3% (active).

As for `CN(Cc1ccccc1)C(=O)c1cc(-c2cccc(Cl)c2)on1`, the survival is -15% (active).

For `Cc1ccc2nc(-c3cccc(NC(=O)c4ccc(Br)o4)c3)oc2c1`, the survival is 7% (active).

Regarding `CCOC(=O)c1[nH]c(C)c(CCC(=O)Nc2ccccc2OCC)c1C`, the survival was 84%.

On to `CCOc1ccc(NC(=O)CN2CCSc3ccc(S(=O)(=O)N4CCCC4)cc32)cc1`, for which the survival was 67%.

Regarding `Cc1ccc(Cl)cc1NC(=O)CN1C(=O)c2cccc3cccc1c23`, the survival is 71%.

With `Cc1cc(C)cc(Nc2nnc(-n3nc(C)cc3C)c3ccccc23)c1`, the survival was 86%.
